Assay [1] in a line: BSK_3C_TissueFactor: BioMAP Diversity Plus: 3C Assay for Tissue Factor Biomarker Activity (AID 2282997). Conditions: BioMAP 3C HUVEC, tissue factor biomarker readout; actives raise or lower the signal. In a few lines: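 Dosing of human umbilical vein endothelial cells preceded a 24 h incubation. Tissue Factor was then read by ELISA, with increases and decreases both scored relative to DMSO controls.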

Assay [2] in a line: BSK_3C_uPAR: BioMAP Diversity Plus: 3C Assay for Urokinase-type plasminogen activator receptor (uPAR) Biomarker Activity (AID 2282998). Conditions: BioMAP 3C HUVEC, uPAR biomarker ELISA; actives raise or lower the signal. The method, boiled down:
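Dose primary human umbilical vein endothelial cells, incubate 24 h, measure cell-surface uPAR by ELISA, then fit the signal in both directions against the DMSO negative control.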

A short description of assay [3]: BSK_3C_VCAM1: BioMAP Diversity Plus: 3C Assay for Vascular cell adhesion molecule 1 (VCAM1) Biomarker Activity (AID 2282999). Conditions: BioMAP 3C HUVEC, VCAM1 ELISA, cytokine-stimulated; actives raise or lower the signal. In a few lines:
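Endothelial cells from human umbilical vein are treated with test chemical. At 24 h, VCAM-1 is measured by ELISA, and responses in either direction are fitted relative to DMSO.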

Assay [4] can be described thus: BSK_4H_Eotaxin3: BioMAP Diversity Plus: 4H Assay for Eotaxin 3 Biomarker Activity (AID 2283000).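 For outcome: CCL26 protein level quantified by ELISA in parallel with SRB cytotoxicity check.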 Conditions: primary human endothelial cells (HUVEC); actives raise or lower the signal. The method, boiled down: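 Human umbilical vein endothelial cells (BSK_4H system) dosed with test chemical; Eotaxin-3 (CCL26) measured by ELISA 24 h after dosing. Bidirectional curve fitting relative to DMSO negative control as baseline.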

Read-out in assay [5]: Intercellular Adhesion Molecule 1 (ICAM1), ICAM1 (gene 3383)
Put plainly: BSK_3C_ICAM1: BioMAP Diversity Plus: 3C Assay for Intercellular Adhesion Molecule 1 (ICAM1) Biomarker Activity (AID 2283003). Conditions: primary human endothelial cells (HUVEC); actives raise or lower the signal. In a few lines:
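HUVEC primary cells stimulated under 3C conditions; ICAM1 measured by ELISA 24 h after compound dosing. Curves fitted bidirectionally against the DMSO baseline. Overt cytotoxicity checked by SRB staining of parallel cultures.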

Read-out in assay [6]: E-selectin (Homo sapiens) (UniProt P16581)
The assay can be described thus: BSK_3C_Eselectin: BioMAP Diversity Plus: 3C Assay for Eselectin Biomarker Activity (AID 2283015). Conditions: primary human endothelial cells (HUVEC); actives raise or lower the signal. In a few lines:
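E-selectin ELISA readout, fitted bidirectionally relative to DMSO, taken 24 h post-dosing in HUVEC cultures of the 3C system. Overt cytotoxicity tracked with sulforhodamine B staining of parallel wells.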

Read-out in assay [7]: Interleukin-1 alpha (IL1a), IL1A (gene 3552)
The assay can be described thus: BSK_BE3C_IL1a: BioMAP Diversity Plus: BE3C Assay for Interleukin-1 alpha (IL1a) Biomarker Activity (AID 2283016). Conditions: primary human bronchial epithelial cells; actives raise or lower the signal. In a few lines: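 Human primary bronchial epithelial cells, 24 h chemical exposure; IL-1a quantified by ELISA, fitted bidirectionally against DMSO. Cytotoxicity assessed in parallel by SRB total-protein staining at the time of measurement.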

Read-out in assay [8]: Monocyte Chemoattractant Protein-1 (MCP1), CCL2 (gene 6347)
The assay can be described thus: BSK_3C_MCP1: BioMAP Diversity Plus: 3C Assay for Monocyte Chemoattractant Protein-1 (MCP1) Biomarker Activity (AID 2283017). Conditions: primary human endothelial cells (HUVEC); actives raise or lower the signal. The method, boiled down: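 MCP-1 was measured by ELISA 24 h after dosing in primary HUVEC 3C cultures and fitted in both directions relative to DMSO; cytotoxicity was checked by SRB total-protein staining in parallel wells.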

Read-out in assay [9]: Monocyte Chemoattractant Protein-1 (MCP1), CCL2 (gene 6347)
Put plainly: BSK_4H_MCP1: BioMAP Diversity Plus: 4H Assay for Monocyte Chemoattractant Protein-1 (MCP1) Biomarker Activity (AID 2283018). Conditions: primary human endothelial cells (HUVEC); actives raise or lower the signal. In a few lines: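 Human umbilical vein endothelial cells (4H system) exposed to chemicals for 24 h in 96-well format. MCP-1 measured by ELISA; bidirectional fitting against DMSO, with SRB total-protein staining in parallel cultures for cytotoxicity.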

Read-out in assay [10]: Interleukin-8 (IL8), CXCL8 (gene 3576)
The assay can be described thus: BSK_3C_IL8: BioMAP Diversity Plus: 3C Assay for Interleukin-8 (IL8) Biomarker Activity (AID 2283020). Conditions: primary human endothelial cells (HUVEC); actives raise or lower the signal. The method, boiled down: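 Primary human umbilical vein endothelial cells were dosed for 24 h. IL-8 was quantified by ELISA and fitted bidirectionally against DMSO. Cytotoxicity was assessed in parallel cultures by SRB staining at 560 nm.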

Read-out in assay [11]: Monokine induced gamma interferon (MIG), CXCL9 (gene 4283)
The assay can be described thus: BSK_3C_MIG: BioMAP Diversity Plus: 3C Assay for Monokine induced gamma interferon (MIG) Biomarker Activity (AID 2283021). Conditions: primary human endothelial cells (HUVEC); actives raise or lower the signal. The method, boiled down:
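HUVEC primary endothelial cultures dosed with chemical; MIG quantified by ELISA at 24 h. Data fitted bidirectionally against DMSO control, with parallel SRB total-protein staining for cytotoxicity.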

Assay [12] is described as follows: BSK_3C_SRB: Viability Assessment in the BioMAP Diversity Plus: 3C Assay (AID 2283023).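 Note: fitted both ways against DMSO so a hit may be signal rise or drop.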 Conditions: primary human endothelial cells (HUVEC). The method, boiled down: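 Cytotoxicity readout in parallel HUVEC 3C cultures: after 24 h compound exposure, cells fixed with 10% TCA, stained with 0.1% SRB and read at 560 nm. Gain or loss relative to DMSO fitted.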
The nature of assay [13]: BSK_4H_SRB: Viability Assessment in the BioMAP Diversity Plus: 4H Assay (AID 2283027).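 Note: cells exposed to compound for 24 h before staining.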 Conditions: primary human endothelial cells (HUVEC). In a few lines:
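Absorbance at 560 nm of SRB-stained total protein served as the viability read-out in confluent primary human umbilical vein endothelium 24 h after chemical treatment. Curves were fitted bidirectionally against DMSO as negative control.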

Assay [14] is described as follows: BSK_BE3C_SRB: Viability Assessment in the BioMAP Diversity Plus: BE3C Assay (AID 2283028). Conditions: primary human bronchial epithelial cells. The method, boiled down: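 Cytotoxicity read-out: SRB (0.1%) staining of TCA-fixed (10%) human lung bronchial epithelial cells, absorbance 560 nm, 24 h post-dosing. Curves fitted both directions relative to DMSO.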
Read-out in assay [15]: Thrombomodulin, THBD (gene 7056)
The assay can be described thus: BSK_3C_Thrombomodulin: BioMAP Diversity Plus: 3C Assay for Thrombomodulin Biomarker Activity (AID 2283029). Conditions: primary human endothelial cells (HUVEC); actives raise or lower the signal. In a few lines:
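Human umbilical vein endothelial cells were exposed to chemicals for 24 h; cell-surface thrombomodulin quantified by ELISA, with bidirectional fitting against DMSO baseline.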

Read-out in assay [16]: Monokine induced gamma interferon (MIG), CXCL9 (gene 4283)
The assay can be described thus: BSK_hDFCGF_MIG: BioMAP Diversity Plus: hDFCGF Assay for Monokine induced gamma interferon (MIG) Biomarker Activity (AID 2283063). Conditions: primary human foreskin fibroblasts; actives raise or lower the signal. In a few lines:
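Human primary foreskin fibroblasts in the hDFCGF system, exposed to test chemical for 24 h; MIG measured by ELISA. Bidirectional curve fitting against DMSO negative control as activity baseline.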

Read-out in assay [17]: Matrix Metallopeptidase 1 (MMP1), MMP1 (gene 4312)
Put plainly: BSK_hDFCGF_MMP1: BioMAP Diversity Plus: hDFCGF Assay for Matrix Metallopeptidase 1 (MMP1) Biomarker Activity (AID 2283064). Conditions: primary human foreskin fibroblasts; actives raise or lower the signal. The method, boiled down:
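hDFCGF primary fibroblasts (human foreskin); chemical added; 24 h; MMP1 by ELISA; bidirectional fit vs DMSO.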

Read-out in assay [18]: E-selectin (Homo sapiens) (UniProt P16581)
The assay can be described thus: BSK_SAg_Eselectin: BioMAP Diversity Plus: SAg Assay for Eselectin Biomarker Activity (AID 2283091). Conditions: primary human HUVEC with PBMC; actives raise or lower the signal. The method, boiled down:
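Cell-surface E-selectin is read by ELISA at 24 h in the SAg co-culture of HUVEC and PBMC. Curves are fitted in both directions relative to DMSO. Parallel SRB total-protein staining tracks overt toxicity.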

The nature of assay [19]: BSK_SAg_PBMCCytotoxicity: PBMC Cytotoxicity Assessment in the BioMAP Diversity Plus: SAg Assay (AID 2283093).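 Note: PBMC viability measured as Alamar Blue reduction fluorescence at 546/580 nm; fitted both ways against DMSO so a hit may be loss or gain of signal.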 Conditions: primary human HUVEC with PBMC. In a few lines:
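Compound added to 75,000 PBMC/well for 1 h; SEB and TSST-1 then added at 20 ng/mL final each; 90 h incubation; Alamar Blue 6 h; read 546/580 nm ex/em. Activity fitted bidirectionally relative to DMSO baseline.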

Read-out in assay [20]: Interleukin-8 (IL8), CXCL8 (gene 3576)
Put plainly: BSK_SAg_IL8: BioMAP Diversity Plus: SAg Assay for Interleukin-8 (IL8) Biomarker Activity (AID 2283094). Conditions: primary human HUVEC with PBMC; actives raise or lower the signal. In a few lines:
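Human umbilical vein endothelial cells co-cultured with PBMC, stimulated with superantigen; IL-8 measured by ELISA 24 h after chemical dosing. Bidirectional fitting versus DMSO; SRB staining in parallel cultures tracks cytotoxicity.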

Activity calls are given as the source filed them. Rule for the calls: active = hit-call score of the fitted dose curve at least 0.9, where 1 is the maximum; inactive = score below 0.9.

The record followed here is PubChem BioAssay (EPA / NIEHS).

Chain of E-selectin (Homo sapiens) (P16581 whole entry, looked up): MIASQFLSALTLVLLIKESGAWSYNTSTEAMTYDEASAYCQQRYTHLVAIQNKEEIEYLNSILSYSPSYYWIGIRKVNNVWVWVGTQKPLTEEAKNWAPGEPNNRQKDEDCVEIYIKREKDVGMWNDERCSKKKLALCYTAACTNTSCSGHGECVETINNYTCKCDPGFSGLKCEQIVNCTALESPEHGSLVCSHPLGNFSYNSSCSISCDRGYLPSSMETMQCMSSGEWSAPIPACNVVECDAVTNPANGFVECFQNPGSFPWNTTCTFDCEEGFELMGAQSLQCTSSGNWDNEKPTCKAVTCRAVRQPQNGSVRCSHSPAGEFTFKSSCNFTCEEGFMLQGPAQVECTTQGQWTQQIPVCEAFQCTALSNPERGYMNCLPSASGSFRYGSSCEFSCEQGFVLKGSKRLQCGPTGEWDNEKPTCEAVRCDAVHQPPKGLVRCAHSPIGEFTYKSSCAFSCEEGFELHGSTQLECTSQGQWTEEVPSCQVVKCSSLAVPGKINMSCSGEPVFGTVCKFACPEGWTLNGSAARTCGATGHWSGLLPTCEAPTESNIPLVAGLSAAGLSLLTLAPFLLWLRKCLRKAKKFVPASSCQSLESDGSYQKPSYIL

For `CCCCCCCCCC/C=C/C1CC(=O)OC1=O` (stereo not given), the outcome in assay [1], in assay [2], in assay [3], in assay [4], in assay [5] and in assay [6] was inactive. In addition, the result in assay [8], in [9], in assay [10], in assay [11], in [12] and in [13] was inactive. In addition, the result in assay [14], in assay [15], in assay [16], in [17], in [18] and in [19] was inactive. Moreover, the result in assay [20] was inactive. The AC50 in assay [7] is 20 µM (active).
Regarding `Oc1cccc2ccccc12`, the results for the AC50 in [1], in assay [4] and in assay [12] were 12.1 µM (active), 13.7 µM (active) and 8.23 µM (active), respectively. Besides, the outcome in [2], in assay [3], in [5], in [6], in assay [7] and in assay [8] was inactive. Besides, the result in assay [9], in assay [10], in assay [11], in assay [13], in assay [14] and in assay [15] was inactive. Further, the outcome in [16], in assay [17], in [18], in assay [19] and in assay [20] was inactive.
Regarding `CC[N+](CC)(CC(=O)Nc1c(C)cccc1C)Cc1ccccc1`, the result in [1], in [2], in assay [3], in [4], in [5] and in assay [6] was inactive. The outcome in assay [7], in assay [8], in [9], in [10], in assay [11] and in assay [12] was inactive. Also, the result in assay [13], in assay [14], in assay [15], in [16], in assay [17] and in [18] was inactive. Further, the outcome in assay [19] and in assay [20] was inactive.
Regarding `CC[N+](CC)(CC(=O)Nc1c(C)cccc1C)Cc1ccccc1` (tested in a mixture with another compound), the outcome in assay [1], in [2], in assay [3], in assay [4], in assay [5] and in assay [6] was inactive. The outcome in assay [7], in assay [8], in assay [9], in assay [10], in assay [11] and in assay [12] was inactive. The outcome in assay [13], in assay [14], in assay [15], in assay [16], in assay [17] and in [18] was inactive. Further, the result in assay [19] and in [20] was inactive.

What is called AC50 is the concentration at which the activity in the assay is half-maximal.
